# The full list was thinned out, with hits kept by preference.
# Cruzain Triton – cruzain (T. cruzi) inhibition with detergent; hit rate 0.43% among 200,000; Potency, µM, for inactives: max response, negative = inhibition, actives largely listed as inhibitors; purified cruzain, Z-FR-AMC fluorescence, 0.01% Triton;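 also: plate controls were neutral wells for no effect and buffer without enzyme for full effect; nearly all actives have a fitted effect of over 40% in size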
# Target sequence (P25779 123-467 limits assumed): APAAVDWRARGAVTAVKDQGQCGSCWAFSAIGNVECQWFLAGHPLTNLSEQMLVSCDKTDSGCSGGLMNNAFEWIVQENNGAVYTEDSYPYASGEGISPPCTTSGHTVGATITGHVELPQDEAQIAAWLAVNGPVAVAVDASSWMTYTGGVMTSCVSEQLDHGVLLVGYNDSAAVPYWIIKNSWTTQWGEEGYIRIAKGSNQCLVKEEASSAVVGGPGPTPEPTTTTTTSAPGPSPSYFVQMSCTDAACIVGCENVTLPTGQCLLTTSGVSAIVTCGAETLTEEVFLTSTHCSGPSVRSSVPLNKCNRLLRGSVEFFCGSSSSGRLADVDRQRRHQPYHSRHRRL
#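 Detergent-containing arm of a paired screen for aggregation-based inhibition: 0.01% Triton X-100 present. Cruzain at 1.5 nM cleaved 2 uM Z-FR-AMC at pH 5.5 with 5 mM DTT; AMC fluorescence gain over 60 s measured activity.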
# Cruzain inh noDet – blocks cruzain activity in detergent-free assay; purified cruzain, Z-FR-AMC fluorescence, no detergent; Potency, µM, without a hit: max response, negative = inhibition, most hits filed as inhibitors; hit rate 2.3% among 200,000; AID 1476;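 also: plate controls were enzyme without inhibitor for no effect and buffer without enzyme for full effect; nearly all actives have a fitted effect of over 40% in size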
#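 Detergent-free condition (0.00005% Triton X-100) in acetate buffer pH 5.5 with DTT. 1.5 nM enzyme and compound were pre-mixed 15 min, then 2 uM Z-FR-AMC substrate added; reaction progress from fluorescence change between first and third reads (60 s).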
# NS1 inh – inhibitors of influenza NS1 protein function. AID 2326. hit rate 0.4% among 270,000. Potency, µM (titrated, usually from 46.1 µM), for the others: top-dose activity, positive = more growth; calls by dose curve; also: actives are rising curves; nearly all actives have a fitted effect of over 50% in size
#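 S. cerevisiae expressing influenza A NS1, grown in glucose, washed, then diluted 1:100 into pH 6.0 -URA galactose medium with 23 nl compound. Growth recovery read as OD600; NS1-free strain serves as control.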
# Starred values were filed as active, the others as inactive; ? = inconclusive; · = not tested or not shown. Unless noted, calls follow the shape of the dose curve; as a rule, active = well fitted curve in the direction sought with a large enough effect; inconclusive = small, poorly fitted or top-dose-only effect, or another doubt; inactive = no such curve, though single readings can be large; an effect the other way counts as inactive or inconclusive. Potency is read from the fitted curve at half-maximal effect.
SMILES,Cruzain Triton,Cruzain inh noDet,NS1 inh
Cc1ccc(C)c(N2CCN(c3nc4ccccc4c(=O)n3-c3ccc(Cl)cc3)CC2)c1,-1%,-6%,·
COc1ccc(NC(=S)NNc2ccc([N+](=O)[O-])cc2S(=O)(=O)Nc2ccc(C)cc2C)cc1,-14%,25µM*,18%
CN1CCN(C(=S)Nc2ccc(Cl)cc2Cl)CC1,3%,1.6µM*,2%
COC(=O)c1ccc2c(c1)c(C#Cc1ccccc1)c(-c1ccccc1)n2C,-3%,18µM*,·
CC(C)(C)OC(=O)NCCCCC1=CC2=CC(=O)C(C)(OC(=O)CCc3ccccc3)C(=O)C2=CO1 (stereo not given),1%,2%,·
CN1/C(=C\C(=S)NC(=O)c2ccc([N+](=O)[O-])cc2)C(C)(C)c2ccccc21,-11%,?,?
O=c1c2ccccc2nc(N2CCN(c3cccc(Cl)c3)CC2)n1-c1ccccc1,-5%,-11%,·
O=C(Nc1ccc(N2CCCCC2)c(Cl)c1)c1ccc(N2CCOCC2)c([N+](=O)[O-])c1,-3%,-1%,14%
Cc1ccc(C2=NNC(c3ccc(Cl)cc3)=Nc3ccccc32)o1,-6%,13µM*,?
O=[N+]([O-])c1cc(-c2cnc3ccccc3n2)ccc1Oc1ccc(Br)cc1,0%,25µM*,?
Cc1ccc(NC(=O)/C(=C/c2cccc([N+](=O)[O-])c2)NC(=O)C2CCCCC2)cc1,0%,-2%,1%
O=[N+]([O-])c1ccc(N/N=C/c2c[nH]c3ccccc23)cc1,-4%,25µM*,-54%
CCN(Cc1ccccc1)S(=O)(=O)c1cc(C(=O)Nc2cc(Cl)cc(Cl)c2)ccc1F,2%,?,·
CCCCCCOc1ccc(/C=c2\s/c(=C(/C#N)C(=O)NCc3ccco3)n(-c3ccccc3)c2=O)cc1,-1%,3.2µM*,10%
CCOc1ccccc1CNC(=O)CCc1c(C)nn(-c2ccc(N3CCCCC3)nn2)c1C,-6%,-6%,·
COc1ccccc1NS(=O)(=O)c1cccc(C(=O)N/N=C/c2cn(-c3ccccc3)nc2-c2ccccc2)c1,-5%,13µM*,?
NS(=O)(=O)c1ccc(N/N=C/c2ccc(O)cc2O)c([N+](=O)[O-])c1,·,·,1%
CCOC(=O)c1cccc(NC(=O)/C=C/c2ccc3c(c2)OCO3)c1,-8%,-11%,-5%
COc1ccc(C(C(=O)NC2CCCCC2)N(C(=O)c2snc(C(N)=O)c2N)c2ccc(OC)cc2OC)cc1 (stereo not given),·,·,-14%
Cn1c(=O)n(C/C=C/c2ccccc2)c(=O)c2c1nc1n2CCN1c1ccc(F)cc1,-5%,-6%,·
CN(C)C(=O)c1ccc2c(c1[N+](=O)[O-])C(=O)c1ccccc1C2=O,0%,-11%,-14%
CCc1nc2cccnc2n1-c1ccc(CC(=O)Nc2ccccc2Cl)cc1,13µM*,1%,·
c1ccc2c[n+](CCCC[n+]3ccc4ccccc4c3)ccc2c1,3%,-1%,0%
O=C(NCc1noc2ccccc12)Nc1ccc(F)cc1F,-3%,3%,·
O=C(Nc1ccccc1-c1nnn(CC(=O)N2CCCc3ccccc32)n1)c1ccco1,0%,?,5%
SMILES,Cruzain Triton,Cruzain inh noDet,NS1 inh
N#CCBr,5%,-9%,·
Cc1oc(-c2ccc(Cl)cc2)cc1-c1nn2c(-c3ccoc3C)nnc2s1,-6%,7%,10µM*
CC(=O)Nc1cccc(NC(=O)CSc2ccc(C(F)(F)F)cc2[N+](=O)[O-])c1,-1%,1%,-18%
O=C(NCCc1ccccc1)c1ccc2c(c1)nc1n2CCOC1,2%,-15%,·
Cc1cc(C)nc(Nc2n[nH]c(COc3ccccc3)n2)n1,1%,?,-5%
N#Cc1ccc(-c2ccccc2)nc1SCC(=O)c1cc2ccccc2oc1=O,-5%,20µM*,16%
COCCn1c(=O)c(-c2ccc(Cl)cc2)nc2cnc(N3CCOCC3)nc21,2%,4%,·
O=C(NC(=S)NCc1ccc(-c2nc3ccccc3s2)cc1)c1ccco1,-3%,?,4%
Cc1cc(C)c2cc3c(N)c(C(=O)N4CCOCC4)sc3nc2c1,·,·,4%
Cc1ccc(CN(Cc2ccco2)C(=O)c2oc3ccc(C)cc3c2C)cc1,-7%,?,·
Cc1ccc(/C=C2\SC(=S)N(CC3CCCO3)C2=O)o1 (stereo not given),·,·,1%
N#CCC(=N)N1CCN(c2ccccc2)CC1,-3%,-4%,0%
CCOC(=O)c1c(NC(=O)c2ccccc2Br)sc2c1CCc1ccccc1-2,-6%,16µM*,9%
Cc1[nH]c2ccccc2c1/C=N/Nc1ccc([N+](=O)[O-])cc1S(=O)(=O)Nc1ccc(Cl)cc1,5%,5µM*,19%
O=C(O)[C@@H](Br)[C@H](Br)C(=O)O,1%,10%,-8%
O=C(Nc1nnc(CCS(=O)(=O)c2ccc3ccccc3c2)s1)c1cccs1,-1%,?,11%
Clc1ccc(N=c2ssnc2Cl)nc1,·,·,0%
C=CCc1ccccc1OCCSc1nc(-c2cccs2)nc2cc(=O)[nH]n12,0%,7.9µM*,·
O=C(NCc1ccc(-c2nc3ccccc3s2)cc1)c1ccco1,-3%,25µM*,-3%
COc1ccc(OC)c(C(=O)c2ccc(C(=O)Nc3ccc(NC(C)=O)cc3)cc2)c1,·,·,18%
COc1ccc(NC(=O)CCc2nnc3n(CC(C)C)c(=O)c4ccccc4n23)cc1,0%,-6%,·
CC(C)c1nnc(NC(=O)CCC(=O)N2CCN(c3ccccn3)CC2)s1,10%,2%,1µM*
C[C@H](CCC(=O)O)[C@H]1CC[C@@H]2[C@H]3CC[C@H]4C[C@@H](O)CC[C@@]4(C)[C@H]3CC[C@]21C,-20%,7%,·
CCC(C(=O)NCCCN(CC)CC)n1ncn2c(cc3occc32)c1=O (stereo not given),-3%,-7%,·
O=C(COc1ccc(S(=O)(=O)N2CCOCC2)cc1)NCc1ccccn1,·,·,7%
SMILES,Cruzain Triton,Cruzain inh noDet,NS1 inh
CCCCCCCCCCCCCCC(C(=O)O)C(O)(CC(=O)OC)C(=O)O (stereo not given),-11%,16%,·
O=C1CN(C(=O)c2cccc(Br)c2)C(c2ccccc2)c2cc(Cl)ccc2N1 (stereo not given),-5%,-21%,·
Cc1ccccc1Cn1ccc(-c2ccc(Cl)cc2)c(C#N)c1=O,-8%,25µM*,8%
Cc1ccc(NC(=O)c2ccc(N/N=C/c3cccc(O)c3)c([N+](=O)[O-])c2)cc1,0%,10µM*,8%
Cc1ccc(-c2cc(-c3ccccc3)c(C#N)c(SCC(O)CS(=O)(=O)Cc3ccccc3)n2)cc1 (stereo not given),-3%,10µM*,·
Cc1nc2c(ncn2-c2ccccc2)c(=O)n1NC(=O)CN1CCCCC1,·,·,0%
Cc1ccc(C(=O)CSc2nnc3ccc4ccccc4n23)cc1,-3%,-9%,·
